Where “and” joins values, the source holds several entries; their conditions need not be identical. Equal values may be shown once. In all, about 34,000 compounds went through this assay and about 290 (0.85%) showed an effect of 50% or more. The sample holds strong results, similar compounds and a random draw of the others, so the mix is not that of the screen.
Test system: Plasmodium falciparum
Experiment: Plasmodium falciparum sporozoite viability assay
Format: functional, organism-based
Set-up: scale not given: in the data most compounds retested in dose-response had high values

Row | Compound | Percent Effect [%] | Percent Effect (10 mM as filed; unlikely as a test dose)
1 | Cc1cc(C)nc(C2CCCNC2)n1.Cl.Cl (configuration not stated) | 16.42 | 
2 | CC(C)(C)n1cc(C2=CCN(CCN3CCCCCC3)CC2)cn1 |  | -30.5% and -32%
3 | c1cnc(Nc2ccc(C3CCCCN3)cn2)cn1 (configuration not stated) |  | -2.241% and -0.3197% and -12.37%
4 | CCc1nc(CNC(C)Cn2cccn2)cs1 (configuration not stated) | 4.8 | 
5 | CCS(=O)(=O)N1CCN(CC2CC2)c2ncccc2C1 | 11.27 | 
6 | Cc1nc(O)cc(CN2CC=C(c3cnn(C(C)(C)C)c3)CC2)n1 |  | -34.41% and -32.55%
7 | CC(C)(C)n1cc(C2=CCN(CCNC(N)=O)CC2)cn1 |  | -28.2% and -25.06%
8 | CNC(=O)[C@@H]1CN(Cc2ccccc2)C[C@H]1C(=O)c1ccc(F)cc1 | 12.45 | 
9 | CC(C)(C)n1cc(C2=CCN(CCc3ccccn3)CC2)cn1 |  | 78.88% and 77.42%
10 | O=C(O)C(F)(F)F.O=C(O)C(F)(F)F.O=S(=O)(C1CC1)N1CCC2(CC1)CN(Cc1ccccn1)CCO2 | 0.5199 | 
11 | O=C(Cc1ccccn1)N1CCN2C[C@H](OCCN3CCCC3)C[C@H]2C1.O=C(O)C(F)(F)F.O=C(O)C(F)(F)F.O=C(O)C(F)(F)F | -8.505 | 
12 | Cc1cccc(Nc2ccc(C3CCCCN3)cn2)n1 (configuration not stated) |  | 97.8% and 85.07% and 40.73%
13 | O=C(O)C(F)(F)F.O=C(O)C(F)(F)F.c1cncc(N2CCOCC3(CN(Cc4cccs4)CCO3)C2)c1 (configuration not stated) | 7.302 | 
14 | CC(C)(C)n1cc(C2=CCN(CCNC(=O)c3ccccc3)CC2)cn1 |  | -11.67% and -1.893%
15 | Cl.FC(F)(F)c1nc(C2CCCNC2)no1 (configuration not stated) | 6.016 | 
16 | COCCN1CCOCC12CCN(C(=O)c1ccncc1)CC2.O=C(O)C(F)(F)F | -4.875 | 
17 | CC(C)(C)n1cc(C2=CCN(CCc3ccccc3)CC2)cn1 |  | 84.88% and 75.7% and 89.28%
18 | O=C(O)C(F)(F)F.O=C(O)C(F)(F)F.c1cnc(N2CC3(CCN(Cc4ccncc4)C3)C2)nc1 | -6.54 | 
19 | O=C(c1ccsc1)N1CCN2C[C@H](OCc3ccccn3)C[C@H]2C1 | 1.117 | 
20 | Cc1cc(O)nc(C2CCCNC2)n1.Cl (configuration not stated) | 1.062 | 
21 | O=C(O)C(F)(F)F.O=C(O)C(F)(F)F.c1cncc(OC[C@@]23CCC[C@@H]2CN(C2CCOCC2)C3)c1 | 9.846 | 
22 | O=C(O)C(F)(F)F.O=C(O)C(F)(F)F.c1cncc(COCC2CC[C@H]3[C@H]2OCCN3Cc2ccoc2)c1 (some centres not stated) | 12.08 | 
